# In PubChem BioAssay (NCATS):
# Unmarked numbers belong to inactive results. Results filed as inconclusive are left out. Active and inactive are the calls of the source. Calls follow the shape of the dose curve; as a rule, active = well fitted inhibition curve with a large enough effect; inconclusive = small, poorly fitted or top-dose-only effect; inactive = flat fitted curve, though single readings scatter.
# Molecular target: Phospholipid hydroperoxide glutathione peroxidase GPX4 (Homo sapiens) (UniProt P36969)
# Assay: Primary qHTS Assay for Inhibitors of Recombinant Selenoprotein Glutathione Peroxidase 4 (GPX4) (AID 1845192); also: nearly all actives have a fitted effect of over 65% in size; as to activity change, negative = inhibition: % is scaled to controls: 0 for no effect and ±100 for the full control effect
# Conditions: recombinant GPX4, GR-coupled NADPH fluorescence, 15 min; series mostly up to 50 µM; activity change, negative = inhibition: at the top concentration
# Outline: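 GR-coupled assay: recombinant GPX4 preincubated 30 min with compound at room temperature; final 200 nM GPX4, 1 mM GSH, 0.5 mM cumene hydroperoxide, 0.5 mM NADPH, 100 nM GR, 0.01% BSA, pH 7.5 Tris. NADPH fluorescence (340/450 nm) read at 0 and 15 min.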
# Chain of Phospholipid hydroperoxide glutathione peroxidase GPX4 (Homo sapiens) (P36969 whole entry, looked up): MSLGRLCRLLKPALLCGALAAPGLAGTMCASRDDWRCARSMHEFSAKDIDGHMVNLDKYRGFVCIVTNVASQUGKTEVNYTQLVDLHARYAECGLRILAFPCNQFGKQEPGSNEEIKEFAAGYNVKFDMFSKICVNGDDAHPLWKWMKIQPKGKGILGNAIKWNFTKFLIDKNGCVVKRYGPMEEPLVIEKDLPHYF
SMILES,"activity change, negative = inhibition",outcome
CCCn1ncc(CN2CCCC(C(=O)c3cccc(OC(C)C)c3)C2)c1C (centres undefined),-33.7%,
COc1ccc(-c2cnc3c(-c4cccc5ncccc45)cnn3c2)cc1,,inactive
COC(=O)N1CCC(n2ncc3c(N4CCOCC4)nc(-c4ccc(NC(=O)NC5CC5)cc4)nc32)CC1,-19.8%,
COc1ccc(C[C@H]2COC(=O)[C@@H]2Cc2ccc(O[C@@H]3O[C@H](CO)[C@@H](O)[C@H](O)[C@H]3O)c(OC)c2)cc1OC,-10.7% [at 27.8 µM],
CC(C)(Cc1ccccc1)NCC(O)c1ccc(O)c(NS(C)(=O)=O)c1 (centres undefined),-6.52%,

# Molecular target: Luciferin 4-monooxygenase (Photinus pyralis) (UniProt P08659)
# Assay: Primary firefly luciferase (FLuc) qHTS assay for identification of artifact compounds. (AID 1845220); also: nearly all actives have a fitted effect of over 60% in size;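 as to activity change, negative = inhibition: plate controls were DMSO vehicle for no effect and no enzyme for full effect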
# Conditions: purified firefly luciferase, luminescence, 5 min; series mostly up to 54.1 µM; activity change, negative = inhibition: at the top concentration
# Outline: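 Titrated compounds were incubated 15 min at RT, protected from light, with luciferin and ATP at 10 uM; reaction started with 10 nM FLuc, luminescence imaged at 5 min, and concentration-response fitted by Hill equation.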
SMILES,"activity change, negative = inhibition",outcome
O=S(=O)(NCc1ccccn1)c1ccc(Br)c2ccccc12,1.11%,
C/C=C(\C)C(=O)O[C@H]1C=C(CO)C(=O)[C@H](OC(C)=O)[C@H]1C(C)C,-3.04%,
O=C(NCc1ccccc1)c1ccc2c(=O)n(-c3cccc(C(F)(F)F)c3)c(=S)[nH]c2c1,,inactive
C[C@H](Nc1cc2c(-c3ccc4c(c3)OCO4)noc2cn1)c1ccccc1,,inactive
CC1=CC2/C=C(\C)CCC3OC(C)(C)OC3CCC(=O)C23C(=O)NC(CC(C)C)C3C1C (centres undefined),1% [at 25.7 µM],
COc1ccc(Sc2ccc(NC(=O)c3ccccc3Cl)cc2C#N)cc1,3.95%,
COc1ccc([C@H]2OC[C@H]3O[C@@H](O[C@H]4[C@@H]2NC[C@@H]4O)[C@H](O)[C@H]3O)cc1,-1.45%,
CC(=O)O[C@H]1C[C@@](O)(C(C)C)[C@@H]2[C@@H](OC(=O)c3ccc(O)cc3)CC(C)=CC[C@@]12C,2.91% [at 25.7 µM],
CCCCNc1ncc2c(-c3ccc(S(=O)(=O)N4CCOCC4)cc3)nn(C3CCC(O)CC3)c2n1 (centres undefined),4.81%,
